We go through four compounds from PubChem BioAssay (EPA / NIEHS).

Active and inactive are the calls of the source. The calls were made as follows: active = hit-call score of the fitted dose curve at least 0.9, where 1 is the maximum; inactive = score below 0.9.

Holding throughout (details): mRNA level, 48 h; actives raise or lower the signal
Read-out in assay [1]: Nuclear factor NF-kappa-B p105 subunit (Homo sapiens) (UniProt P19838)
Description: LTEA_HepaRG_NFKB1: Life Technologies and Expression Analysis (LTEA) Assay for Nuclear Factor Kappa B Subunit 1 (NFKB1) using HepaRG (AID 2283521). The essentials: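 Differentiated human HepaRG cells in serum-free induction medium with 0.5% DMSO were exposed for 48 h to eight half-log concentrations, top 100 uM, in duplicate. NFKB1 mRNA measured by Fluidigm TaqMan qRT-PCR, normalised to ACTB, GAPDH and POLR2A; bidirectional fit versus DMSO.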

Read-out in assay [2]: Protein phosphatase 2A (PPP2R4), PTPA (gene 5524)
The experiment in a line: LTEA_HepaRG_PPP2R4: Life Technologies and Expression Analysis (LTEA) Assay for Protein phosphatase 2A (PPP2R4) using HepaRG (AID 2283522). The essentials: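 Using HepaRG cultures maintained in 0.5% DMSO, chemicals are tested 48 h at up to 100 uM in duplicate. Induction or suppression of PPP2R4 mRNA, measured by qRT-PCR, is fitted bidirectionally against the vehicle baseline.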

Read-out in assay [3]: Phosphatase and tensin (PTEN), PTEN (gene 5728)
The experiment in a line: LTEA_HepaRG_PTEN: Life Technologies and Expression Analysis (LTEA) Assay for Phosphatase and tensin (PTEN) using HepaRG (AID 2283523). The gist of the method: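 Read-out: TaqMan qRT-PCR of PTEN transcript, normalized to three housekeeping genes, fitted in both directions against 0.5% DMSO. Differentiated human HepaRG cultures received chemicals for 48 h, eight-point half-log series topping at 100 uM.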

Read-out in assay [4]: solute carrier (SLC22A1), SLC22A1 (gene 6580)
The experiment in a line: LTEA_HepaRG_SLC22A1: Life Technologies and Expression Analysis (LTEA) Assay for solute carrier (SLC22A1) using HepaRG (AID 2283524). The gist of the method:
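Transcript level of SLC22A1 quantified by qRT-PCR (normalized to three housekeeping genes) after 48 h chemical exposure of HepaRG cells, eight concentrations up to 100 µM, half-log steps, 0.5% DMSO vehicle. Gain or loss relative to DMSO fitted bidirectionally.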

Read-out in assay [5]: Pyruvate Dehydrogenase Kinase 4 (PDK4), PDK4 (gene 5166)
The experiment in a line: LTEA_HepaRG_PDK4: Life Technologies and Expression Analysis (LTEA) Assay for Pyruvate Dehydrogenase Kinase 4 (PDK4) using HepaRG (AID 2283525). The gist of the method:
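Readout is qRT-PCR of PDK4 transcript, normalized to three housekeeping genes, with bidirectional fitting against 0.5% DMSO vehicle. Differentiated HepaRG cells were treated 48 h in serum-free induction medium, duplicate wells, eight-point half-log series topping at 100 uM.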

Read-out in assay [6]: NAD(P)H dehydrogenase [quinone] 1 (NQO1), NQO1 (gene 1728)
Description: LTEA_HepaRG_NQO1: Life Technologies and Expression Analysis (LTEA) Assay for NAD(P)H dehydrogenase [quinone] 1 (NQO1) using HepaRG (AID 2283526). The gist of the method:
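In this assay, gene expression is read by qRT-PCR after 48 h exposure of HepaRG cells to eight concentrations (max 100 uM, half-log) in 0.5% DMSO. Each chemical runs in duplicate, and activity is scored relative to vehicle.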

Read-out in assay [7]: Nuclear factor erythroid 2-related factor 2 (Homo sapiens) (UniProt Q16236)
Description: LTEA_HepaRG_NFE2L2: Life Technologies and Expression Analysis (LTEA) Assay for Nuclear factor erythroid 2-related factor 2 (NFE2L2) Transcription Factor using HepaRG (AID 2283527).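 Also: TaqMan qRT-PCR transcript level normalised to ACTB GAPDH and POLR2A housekeeping genes.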 The gist of the method: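 NFE2L2 transcript level was read by qRT-PCR (housekeeping ACTB/GAPDH/POLR2A normalisation) after 48 h chemical treatment of HepaRG in serum-free induction medium. Duplicate 8-point half-log curves, top 100 uM, 0.5% DMSO vehicle; up- or down-regulation fitted against vehicle.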

Read-out in assay [8]: succinate dehydrogenase complex iron sulfur subunit B (SDHB), SDHB (gene 6390)
The experiment in a line: LTEA_HepaRG_SDHB: Life Technologies and Expression Analysis (LTEA) Assay for succinate dehydrogenase complex iron sulfur subunit B (SDHB) using HepaRG (AID 2283528). The essentials: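 HepaRG cells (~100,000/well, plated 48 h) exposed in duplicate for 48 h in serum-free induction medium to 8-point half-log series from 100 uM in 0.5% DMSO; mRNA by qRT-PCR normalised to ACTB, GAPDH, POLR2A; bidirectional fit versus DMSO.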

Read-out in assay [9]: Signal transducer and activator of transcription 3 (Homo sapiens) (UniProt P40763)
Description: LTEA_HepaRG_STAT3: Life Technologies and Expression Analysis (LTEA) Assay for Signal transducer and activator of transcription (STAT3) using HepaRG (AID 2283529). The gist of the method:
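STAT3 transcript quantified by qRT-PCR against three housekeeping genes (ACTB, GAPDH, POLR2A), fitted both directions relative to DMSO. HepaRG cultures exposed 48 h to eight half-log concentrations, top 100 uM, 0.5% DMSO, serum-free induction medium.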

Read-out in assay [10]: solute carrier (SLCO1B1), SLCO1B1 (gene 10599)
The experiment in a line: LTEA_HepaRG_SLCO1B1: Life Technologies and Expression Analysis (LTEA) Assay for solute carrier (SLCO1B1) using HepaRG (AID 2283530). The essentials: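 SLCO1B1 transcript levels were quantified by TaqMan qRT-PCR using three housekeeping genes for normalization. This followed 48 h chemical exposure (100 uM top, half-log, 8 points, 0.5% DMSO) of HepaRG liver cells, with gain or loss fitted relative to DMSO.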

Read-out in assay [11]: sulfotransferase 2A1 (SULT2A1), SULT2A1 (gene 6822)
The experiment in a line: LTEA_HepaRG_SULT2A1: Life Technologies and Expression Analysis (LTEA) Assay for sulfotransferase 2A1 (SULT2A1) using HepaRG (AID 2283531). The gist of the method:
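Expression change of SULT2A1, by qRT-PCR with three housekeeping-gene normalization, was scored bidirectionally versus DMSO. Cells: differentiated HepaRG, dosed in duplicate for 48 h across 8 points, highest 100 µM, half-log dilution, 0.5% DMSO.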

Read-out in assay [12]: Transforming Growth Factor (TGFB1), TGFB1 (gene 7040)
The experiment in a line: LTEA_HepaRG_TGFB1: Life Technologies and Expression Analysis (LTEA) Assay for Transforming Growth Factor (TGFB1) Transporter using HepaRG (AID 2283533). The gist of the method:
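TGFB1 transcript measured by qRT-PCR with normalisation to three housekeeping genes (ACTB, GAPDH, POLR2A); human HepaRG line treated in duplicate for 48 hr with an 8-point series topping at 100 uM, 0.5% DMSO vehicle, bidirectionally fitted.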

Read-out in another assay: TIMP1, TIMP1 (gene 7076)
The experiment in a line: LTEA_HepaRG_TIMP1: Life Technologies and Expression Analysis (LTEA) Assay for TIMP1 using HepaRG (AID 2283534). The gist of the method:
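Bidirectional change in TIMP1 transcript versus 0.5% DMSO, measured by TaqMan qRT-PCR with three housekeeping genes for normalization. HepaRG human liver cells dosed 48 h in duplicate, top concentration 100 uM with half-log dilutions.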

Read-out in assay [13]: Tumor necrosis factor receptor 1 (TNFRSF1A), TNFRSF1A (gene 7132)
The experiment in a line: LTEA_HepaRG_TNFRSF1A: Life Technologies and Expression Analysis (LTEA) Assay for Tumor necrosis factor receptor 1 (TNFRSF1A) using HepaRG (AID 2283535). The essentials: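 mRNA measured by qRT-PCR (TaqMan, Fluidigm arrays) against ACTB/GAPDH/POLR2A housekeepers after 48 h chemical exposure of HepaRG cells. Top concentration 100 uM, half-log 8-point series, duplicates; vehicle 0.5% DMSO, both fit directions.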

Read-out in assay [14]: Thyroid Hormone Responsive (THRSP), THRSP (gene 7069)
Description: LTEA_HepaRG_THRSP: Life Technologies and Expression Analysis (LTEA) Assay for Thyroid Hormone Responsive (THRSP) using HepaRG (AID 2283536). The essentials: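 THRSP transcript quantified by Fluidigm qRT-PCR against three housekeeping genes after 48 h chemical exposure of HepaRG cells in serum-free induction medium; eight-point half-log series, top 100 uM, 0.5% DMSO vehicle, duplicate wells.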

Read-out in assay [15]: UDP glucuronosyltransferase (UGT1A1), UGT1A1 (gene 54658)
The experiment in a line: LTEA_HepaRG_UGT1A1: Life Technologies and Expression Analysis (LTEA) Assay for UDP glucuronosyltransferase (UGT1A1) using HepaRG (AID 2283538). The gist of the method: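 mRNA induction or loss of UGT1A1, by TaqMan qRT-PCR, in duplicate HepaRG wells after 48 h exposure to half-log dilutions topping at 100 uM; DMSO (0.5%) served as baseline.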

Read-out in assay [16]: UDP glucuronosyltransferase (UGT1A6), UGT1A6 (gene 54578)
The experiment in a line: LTEA_HepaRG_UGT1A6: Life Technologies and Expression Analysis (LTEA) Assay for UDP glucuronosyltransferase (UGT1A6) using HepaRG (AID 2283539). The gist of the method:
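Expression was quantified by TaqMan qRT-PCR on Fluidigm arrays with ACTB/GAPDH/POLR2A normalization and bidirectional fitting against 0.5% DMSO. HepaRG cells (~100,000/well) were treated in duplicate for 48 h at eight half-log concentrations up to 100 uM in serum-free induction medium.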

Read-out in assay [17]: X-box binding protein 1 (XBP1), XBP1 (gene 7494)
The experiment in a line: LTEA_HepaRG_XBP1: Life Technologies and Expression Analysis (LTEA) Assay for X-box binding protein 1 (XBP1) using HepaRG (AID 2283540). The gist of the method:
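XBP1 transcript by qRT-PCR (housekeeping-normalized: ACTB, GAPDH, POLR2A) after 48 h chemical treatment of HepaRG cells, 8-point half-log series topping at 100 uM, vehicle 0.5% DMSO. Gain and loss of signal fitted relative to DMSO.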

Read-out in assay [18]: Transforming Growth Factor (TGFA), TGFA (gene 7039)
The experiment in a line: LTEA_HepaRG_TGFA: Life Technologies and Expression Analysis (LTEA) Assay for Transforming Growth Factor (TGFA) using HepaRG (AID 2283532). The gist of the method: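 TGFA transcript quantified by qRT-PCR (Fluidigm arrays) against three housekeeping genes, after 48 hours chemical treatment of HepaRG cells. Top concentration 100 uM with half-log dilutions, 8 points, duplicates, 0.5% DMSO.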

Read-out in assay [19]: Cellular tumor antigen p53 (Homo sapiens) (UniProt P04637)
Description: LTEA_HepaRG_TP53: Life Technologies and Expression Analysis (LTEA) Assay for Tumor Protein P53 (TP53) using HepaRG (AID 2283537). The gist of the method:
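Differentiated HepaRG cells in serum-free induction medium exposed 48 h in duplicate to 8 half-log concentrations, top 100 uM, 0.5% DMSO. TP53 mRNA by TaqMan qRT-PCR (Fluidigm), normalized to ACTB, GAPDH, POLR2A; fitted bidirectionally versus DMSO.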

Nuclear factor NF-kappa-B p105 subunit (Homo sapiens), sequence (P19838 whole entry, looked up): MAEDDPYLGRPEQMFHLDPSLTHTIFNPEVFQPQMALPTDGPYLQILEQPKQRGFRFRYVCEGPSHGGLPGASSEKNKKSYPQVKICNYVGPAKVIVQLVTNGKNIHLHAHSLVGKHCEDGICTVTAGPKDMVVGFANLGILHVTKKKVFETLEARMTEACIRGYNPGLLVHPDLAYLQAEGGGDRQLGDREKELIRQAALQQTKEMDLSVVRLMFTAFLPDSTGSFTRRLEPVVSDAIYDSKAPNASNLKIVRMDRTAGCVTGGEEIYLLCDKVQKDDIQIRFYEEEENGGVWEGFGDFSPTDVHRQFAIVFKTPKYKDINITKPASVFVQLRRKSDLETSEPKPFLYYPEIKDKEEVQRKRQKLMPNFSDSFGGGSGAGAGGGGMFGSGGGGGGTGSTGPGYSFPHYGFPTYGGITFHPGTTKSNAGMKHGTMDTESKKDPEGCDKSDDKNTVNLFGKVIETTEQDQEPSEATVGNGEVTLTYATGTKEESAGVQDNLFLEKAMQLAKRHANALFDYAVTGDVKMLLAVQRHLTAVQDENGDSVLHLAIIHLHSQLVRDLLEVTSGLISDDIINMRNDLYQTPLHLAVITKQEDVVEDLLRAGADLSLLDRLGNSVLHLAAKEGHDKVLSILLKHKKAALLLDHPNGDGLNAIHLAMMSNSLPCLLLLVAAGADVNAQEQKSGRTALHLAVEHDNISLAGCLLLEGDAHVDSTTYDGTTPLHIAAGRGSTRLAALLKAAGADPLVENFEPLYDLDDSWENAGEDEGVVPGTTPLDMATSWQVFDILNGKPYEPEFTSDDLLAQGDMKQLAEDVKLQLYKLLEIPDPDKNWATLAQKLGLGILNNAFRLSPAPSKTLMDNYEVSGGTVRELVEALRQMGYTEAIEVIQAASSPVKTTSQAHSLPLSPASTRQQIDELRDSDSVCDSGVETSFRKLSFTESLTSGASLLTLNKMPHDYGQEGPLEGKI
Cellular tumor antigen p53 (Homo sapiens), sequence (P04637 whole entry, looked up): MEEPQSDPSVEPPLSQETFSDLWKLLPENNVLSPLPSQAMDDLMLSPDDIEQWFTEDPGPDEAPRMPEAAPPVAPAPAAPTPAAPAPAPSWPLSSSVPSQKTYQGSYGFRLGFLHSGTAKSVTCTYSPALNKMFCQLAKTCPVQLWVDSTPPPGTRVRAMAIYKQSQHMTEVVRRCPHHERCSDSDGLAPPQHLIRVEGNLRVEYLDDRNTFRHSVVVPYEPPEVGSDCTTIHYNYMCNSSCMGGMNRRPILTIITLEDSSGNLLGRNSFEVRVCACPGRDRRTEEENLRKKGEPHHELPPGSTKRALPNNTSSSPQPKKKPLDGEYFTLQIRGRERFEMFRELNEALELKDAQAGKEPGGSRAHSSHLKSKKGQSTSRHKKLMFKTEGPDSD
Nuclear factor erythroid 2-related factor 2 (Homo sapiens), sequence (Q16236 whole entry, looked up): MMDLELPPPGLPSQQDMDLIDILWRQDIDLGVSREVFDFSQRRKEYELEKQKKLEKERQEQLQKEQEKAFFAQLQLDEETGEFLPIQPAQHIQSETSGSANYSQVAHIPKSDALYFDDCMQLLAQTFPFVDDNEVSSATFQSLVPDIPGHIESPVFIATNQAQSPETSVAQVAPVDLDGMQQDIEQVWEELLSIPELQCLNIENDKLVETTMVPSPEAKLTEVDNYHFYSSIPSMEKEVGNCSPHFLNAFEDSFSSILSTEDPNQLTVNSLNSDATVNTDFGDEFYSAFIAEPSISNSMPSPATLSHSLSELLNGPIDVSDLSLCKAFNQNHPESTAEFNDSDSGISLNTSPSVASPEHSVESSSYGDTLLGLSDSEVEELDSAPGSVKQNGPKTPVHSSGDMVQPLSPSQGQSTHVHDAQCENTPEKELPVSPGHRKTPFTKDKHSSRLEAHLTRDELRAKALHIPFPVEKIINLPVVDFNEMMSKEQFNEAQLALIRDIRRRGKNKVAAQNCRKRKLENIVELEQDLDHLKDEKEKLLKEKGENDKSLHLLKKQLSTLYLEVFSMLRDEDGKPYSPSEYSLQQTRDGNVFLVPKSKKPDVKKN
Signal transducer and activator of transcription 3 (Homo sapiens), sequence (P40763 whole entry, looked up): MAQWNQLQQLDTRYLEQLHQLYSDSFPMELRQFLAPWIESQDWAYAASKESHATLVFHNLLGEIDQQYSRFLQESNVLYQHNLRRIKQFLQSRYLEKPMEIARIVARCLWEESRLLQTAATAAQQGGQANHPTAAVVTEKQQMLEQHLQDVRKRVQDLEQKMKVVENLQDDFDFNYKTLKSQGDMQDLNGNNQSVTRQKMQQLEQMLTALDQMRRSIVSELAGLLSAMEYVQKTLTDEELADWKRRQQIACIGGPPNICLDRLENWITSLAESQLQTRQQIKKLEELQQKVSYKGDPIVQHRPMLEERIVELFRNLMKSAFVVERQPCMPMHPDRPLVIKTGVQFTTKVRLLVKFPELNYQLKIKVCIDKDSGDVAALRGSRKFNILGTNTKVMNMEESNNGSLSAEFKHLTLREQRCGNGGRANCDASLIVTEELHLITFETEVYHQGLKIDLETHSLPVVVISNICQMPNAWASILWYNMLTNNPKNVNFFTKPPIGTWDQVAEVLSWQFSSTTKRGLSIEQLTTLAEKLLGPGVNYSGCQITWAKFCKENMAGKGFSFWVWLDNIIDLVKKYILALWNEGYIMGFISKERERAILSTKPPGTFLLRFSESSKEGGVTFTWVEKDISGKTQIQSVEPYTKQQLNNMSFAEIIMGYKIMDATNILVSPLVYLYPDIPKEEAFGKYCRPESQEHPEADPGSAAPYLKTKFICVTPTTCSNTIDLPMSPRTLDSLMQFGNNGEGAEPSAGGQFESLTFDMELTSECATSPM

For the compound `Cc1ccc(S(=O)(=O)NC(=O)NN2CCCCCC2)cc1`, the outcome in [1], in assay [2], in assay [3], in assay [4], in assay [5] and in assay [6] was inactive. Besides, the call in [7], in [8], in [9], in assay [10], in assay [11] and in assay [12] was inactive. The outcome in the assay with TIMP1, TIMP1 (gene 7076) is “inactive”; in assay [13], “inactive”; in assay [14] it was “inactive”; in assay [15], “inactive”; in assay [16] it was “inactive”; in [17], “inactive”.

Take `CCCCOC(=O)c1ccccc1`: the outcome in assay [1], in [2], in assay [3], in assay [4], in assay [5] and in [6] was inactive. The call in assay [7], in assay [8], in assay [9], in [10], in assay [11] and in assay [18] was inactive. The outcome in assay [12] was “inactive”; with TIMP1, TIMP1 (gene 7076) it was “inactive”; in assay [13], “inactive”; in assay [19], “inactive”; in assay [15], “inactive”; in assay [16] it was “inactive”. The result in assay [17] was inactive.

In general, AC50 refers to the midpoint of the concentration-response curve, whichever way the signal moves. Take `c1ccc2cc3ccccc3cc2c1`: the compound was classed as inactive in assay [1], in assay [2], in assay [3], in [4], in [5] and in assay [6]. Further, the compound was called inactive in [7], in assay [8], in assay [9], in [10], in assay [11] and in assay [12]. Further, the outcome with TIMP1, TIMP1 (gene 7076) is “inactive”; in assay [13], “inactive”; in [19], “inactive”; in assay [16], “inactive”; in assay [17], “inactive”. In assay [15], the AC50 is 13.1 µM (active).

`NC(=O)NN=Cc1ccc([N+](=O)[O-])o1`: the compound was classed as inactive in [1], in assay [2], in assay [3], in assay [4], in assay [5] and in assay [7]. The outcome is “inactive” in assay [8]; “inactive” in assay [9]; “inactive” in assay [10]; “inactive” in assay [11]; “inactive” in assay [12]; “inactive” with TIMP1, TIMP1 (gene 7076). Further, the call in assay [13], in [14], in [15], in [16] and in [17] was inactive. For the same compound, the concentration at half-maximal activity (AC50) in [6] was 11.4 µM (active); in assay [19] it was 9.92 µM (active).
